For 102 compounds, inhibition results are on record in PubChem BioAssay AID1626 (SRMLSC, 2009).

Out of some 220,000 compounds screened, about 2,000 (0.91%) were called active. Another 2% or so got no clear call; they are omitted. A selection follows. Results with a measured potency or affinity are listed apart. A number with no mark means an inactive call. No stated cut-off is given here; in the data, inconclusive means inhibition above about 80% without an active follow-up result; inactive means below that; test concentration not stated here.

This test is described as follows: M. tuberculosis H37Rv growth inhibitors, H37Rv strain (AID 1626).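 Further: bacteria incubated seven days before Alamar blue readout; 0% = bacteria only wells and 100% = bacteria with antibiotic wells.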 The following applies: hits give high values, concentration not given here.
In the case of `Cc1ccc(C(=O)OCC(=O)NCC(F)(F)F)cc1C`, the inhibition was 9.6%. For `O=C(CC1C(=O)NCCN1CC1CCCCC1)NCCc1ccc(F)cc1` (configuration not stated) the value was -4.2%; for `CCOC(=O)Cc1ccc(NC(=O)c2ccccc2Br)cc1`, 7.37%; for `CCOC(=O)c1ccc(NC(=O)CN2C(=O)CNC2=O)cc1`, -6.17%. For `COC(=O)Cc1ccc(NC(=O)c2ccc(C(C)(C)C)cc2)cc1` the value was 6.95%; for `CC(=O)c1cccc(NC(=O)Cc2coc3cc4c(cc23)CCC4)c1`, 6.34%; for `CCOC(=O)c1ccc(NC(=O)CNC(=O)C23CC4CC(CC(C4)C2)C3)cc1`, -2.81%. For `Cc1ccc(C)c(NC(=O)Cc2coc3cc4c(cc23)CCC4)c1` the value was 9.72%; for `CCOC(=O)c1ccc(NS(C)(=O)=O)cc1`, -0.25%; for `CCOC(=O)c1ccc(NC(=O)CN2C(=O)CCC2=O)cc1`, -7.66%.

Regarding `O=S(=O)(Cc1ccccc1)Cc1cnc(Cl)s1`, the inhibition was 4.1%. Consider `CCCOCCc1nnc(N)s1`, for which the inhibition was 1.89%. Then `Cc1cccc(OCCSc2cc(C)nc(N)n2)c1`, with 6.69%; and `Cc1[nH]c2ccccc2c1/C=C/C(=O)c1ccncc1`, with 6.67%; and `COc1ccc(/C=C/C(=O)c2ccncc2)c2ccccc12`, with 76%.

In the case of `O=C(/C=C/c1ccc2c(c1)OCO2)Nc1cccnc1`, the inhibition is 8.75%. Then `CCCCN(CCNP(=O)(OCC)OCC)CP(=O)(OCC)OCC`, with -3.59%; and `Nc1nc2ccc(O)cc2s1`, with -4.72%; and `COc1ccc2nc(N)sc2c1`, with 42%. Then `O=C(O)CSC1=NC(=Nc2cccc(Cl)c2)C2(CCCCC2)N1c1ccccc1`, with 5.37%. For `O=C(NC1CC1)C1=C[C@@H](c2ccccc2)C[C@@H](OCc2ccc(CO)cc2)O1`, the inhibition was -10.6%. Consider `COc1ccccc1N1CCN(c2nc3ccccn3c(=O)c2C=O)CC1`, for which the inhibition was -13.2%. On to `N#Cc1nc(-c2cccs2)oc1NCc1ccccc1`, for which the inhibition was 6.94%. Consider `C=CCNc1oc(-c2cccs2)nc1C#N`, for which the inhibition was -10.7%. Turning to `CCOC(=O)C1(Cc2ccccc2)CCN(Cc2ccc(COC)o2)CC1`, the inhibition was 8.15%. For `Cc1cccc(NC(=O)CSc2nnc(-c3ccncc3)n2C)c1` the value was -2.48%; for `COC(=O)c1ccc(N)c(N=CC2=C(O)CC(C)(C)CC2=O)c1`, 99.2%; for `CCSC1=C(C#N)C(c2cccs2)C(C(=O)OC)=C(C)N1` (configuration not stated), -5.12%. For `CCOCCSC1=C(C#N)C(c2cccs2)C(C(C)=O)=C(C)N1` (configuration not stated) the value was -2.87%. Then `Cc1nc2cc(NC(=O)CCS(=O)(=O)c3ccccc3)ccc2s1`, with -0.27%; and `Cc1ccccc1Oc1ncnc(N)c1[N+](=O)[O-]`, with -1.2%. Regarding `Nc1ncnc(Oc2ccccc2F)c1[N+](=O)[O-]`, the inhibition was 7.09%. Then `COc1ccc(NC(=O)C(=O)NCCN2CCN(C(=O)c3ccco3)CC2)cc1`, with 4.1%; and `O=C(Cc1cccs1)Nc1ccc(-c2nc3ccccc3[nH]2)cc1`, with 1.13%. For `O=C(COc1ccccc1)Nc1cccc(-c2nc3cc4ccccc4cc3[nH]2)c1` the value was 55.3%; for `O=C(Nc1cccc([N+](=O)[O-])c1)N1CCN(c2ccccc2)CC1`, -7.11%. In the case of `CC(=O)c1ccc(NC(=O)N2CCN(c3ccc(C)cc3)C(C)C2)cc1` (configuration not stated), the inhibition was 0.07%. Take `Cc1ccc(NC(=S)NCc2ccccc2)cc1S(=O)(=O)N1CCCCC1`: the inhibition is -3.09%. For `CCCn1cnc2c(N)c(C)c(C)cc21` the value was -8.86%; for `Cc1cc2c(ncn2Cc2ccccc2)c(N)c1C`, 1.64%; for `N#C/C(=N\Nc1c(Cl)cccc1Cl)C(=O)NN`, 0.65%. For `O=[N+]([O-])c1cc(/C=N\Nc2nc(-c3ccccc3)cs2)ccc1O`, the inhibition was -2.52%. In the case of `O=C(Nc1ccccc1Cl)Nc1ccccc1Cl`, the inhibition was -9.3%. For `O=C(Nc1ccccc1Cl)Oc1ccc(Cl)cc1Cl` the value was -3.15%; for `Cn1c(NC(=O)C2CC2)cc(=O)n(C)c1=O`, 5.07%; for `CCn1c(/C=C/c2ccccc2)nc2ccccc2c1=O`, 0.15%. As to `O=c1oc(/C=C/c2ccccc2)nc2sc3c(c12)CCC3`, the inhibition was -3.48%.

Regarding `COC(=O)c1cc(OC)c(OC)cc1NC(=O)c1cccnc1`, the inhibition was 4.7%. On to `CCCOc1c(Cl)cc(C(=O)NC)cc1OC`, for which the inhibition was 12%. Then `COC(=O)CC1C(=O)NCCN1C(=O)c1sc2ccccc2c1Cl` (configuration not stated), with -9.23%; and `O=C(COC(=O)Cc1ccccc1F)Nc1ccc(Cl)cn1`, with -6.09%; and `COc1ccc(S(=O)(=O)c2cnc3ccc(OC)cc3c2N2CCC3(CC2)OCCO3)cc1`, with 9.48%. On to `CCOc1ccc2ncc(S(=O)(=O)c3ccccc3)c(N3CCC4(CC3)OCCO4)c2c1`, for which the inhibition is -1.36%.

`Cc1ccc(N2C(=O)[C@@H]3[C@H](C2=O)C2c4ccccc4C=NN2[C@@H]3C(=O)c2ccc(Cl)cc2)cc1` (some centres not stated): the inhibition is 8.72%. Then `Cc1ccc(-n2cc(-c3ccc([N+](=O)[O-])cc3)[nH]c2=S)c(C)c1`, with 3.47%; and `Cc1ccc(C(=O)CSc2ccccn2)cc1`, with -3.3%.

In the case of `O=C(O)c1ccnc(SCC(=O)c2ccccc2)c1`, the inhibition was -4.56%. On to `CCC(CC)C(=O)Nc1cc([N+](=O)[O-])ccc1Cl`, for which the inhibition is 5.59%.

In the case of `O=C(CCCC(=O)OCC(Cl)=C(Cl)Cl)Nc1ccccc1F`, the inhibition was -0.28%. Then `CCOC(=O)c1ccccc1Nc1cn(C(C)=O)c2ccccc12`, with 3.14%; and `CC(=O)n1cc(Nc2ccccc2C(=O)O)c2ccccc21`, with -4.19%; and `COC(=O)c1cn(C(=O)c2ccc(Cl)cc2)c2ccccc12`, with -3.26%.

As for `CC(=O)n1cc(Nc2ccc([N+](=O)[O-])cc2)c2ccccc21`, the inhibition was 3.13%.

On to `COc1ccccc1N(C(=O)CCl)c1cn(C(C)=O)c2ccccc12`, for which the inhibition is 42.8%.

In the case of `O=Cc1[nH]c2ccccc2c1N(C(=O)CCl)c1ccc([N+](=O)[O-])cc1`, the inhibition was -1.28%. Then `CC(=O)N(c1ccc(Cl)cc1)c1cn(C(C)=O)c2ccccc12`, with 11.9%; and `CC(=O)n1cc(-c2ccncc2)c2ccccc21`, with 8.31%; and `CC(NC(=O)COC(=O)C1CSC2(C)CCC(=O)N12)C12CC3CC(CC(C3)C1)C2` (configuration not stated), with -1.31%. For `O=C(CN1CCN(Cc2ccccc2)CC1)N/N=C/c1ccccc1F` the value was -1.58%; for `Cn1cc(CNCc2cn(C)nc2-c2ccc(C3CCCCC3)cc2)cn1`, 8.48%; for `COc1ccc(C(=O)c2ccc(Cl)cc2)cc1`, 6.37%. For the compound `CCOC(=O)C1CCN(S(=O)(=O)c2ccc(-n3cnnn3)c(C)c2)CC1`, the inhibition is -3.24%. As for `O=C(COC(=O)c1ccc(Cl)nc1)NCc1ccco1`, the inhibition is -2.82%. For `Clc1cccc(Cl)c1Cn1nnc(N2CCCC2)n1` the value was -4.55%; for `O=C(CCCn1c(SCC(=O)c2ccc(Cl)cc2)nc2ccccc2c1=O)NCc1ccco1`, -0.03%; for `Cc1cc(C)c2cc(C)c(SCC(=O)NCc3ccco3)nc2c1`, -6.87%.

On to `CCc1ccccc1NC(=S)N1CCNC(=O)C1CC(=O)OC` (configuration not stated), for which the inhibition was 3.01%. Then `Cc1ccc(NC2=C(Cl)C(=O)OC2OC(C)C)cc1` (configuration not stated), with -6.44%; and `CCN(CC)S(=O)(=O)c1ccc(N2CCOCC2)c(NC(=O)c2ccc(NC(C)=O)cc2)c1`, with -0.34%; and `CCCCN1/C(=C/c2ccc3ccccc3[n+]2CC)Sc2ccccc21`, with -5.31%. For `CC(=S)/C=C1\Sc2ccccc2N1C` the value was -6.98%; for `NC(=O)C1=NOC(CNc2ncc(C(F)(F)F)cc2Cl)C1` (configuration not stated), -9.36%. In the case of `CCN(CC)S(=O)(=O)c1ccc(C(=O)N2CCc3ccccc32)cc1`, the inhibition is -0.89%.

Regarding `O=C(/C=C/c1ccccc1)NCc1cccnc1`, the inhibition is -0.63%. For `COc1c(C)cc(Br)cc1C(=O)Nc1ccccc1N1CCN(C(=O)c2ccccc2)CC1` the value was 19.8%; for `O=C(Nc1ccccc1N1CCN(C(=O)c2ccccc2)CC1)c1cc(Br)ccc1Cl`, 8.71%. Regarding `Cc1cc(C)n2[nH]c(=O)c(N=Nc3cccc(C(F)(F)F)c3)c2n1`, the inhibition was 46.9%.

For `Cc1[nH]n(C2=NCCS2)c(=O)c1N=Nc1ccccc1`, the inhibition is 2.69%. As to `CN(c1ccccc1C(=O)N1CCN(Cc2ccc3c(c2)OCO3)CC1)S(C)(=O)=O`, the inhibition was -0.54%.

For the compound `COc1ccc(NC(=O)CCC(=O)OCc2ccc(C(=O)Oc3ccc(Cl)cc3)cc2)cc1`, the inhibition was 23.3%. As for `O=C(CCC(=O)OCc1cccc(C(=O)Oc2ccccc2)c1)Nc1cccc2ccccc12`, the inhibition is 4.16%.

For the compound `CC(C)(C)Nc1c([N+](=O)[O-])c(=O)sc2ccccc12`, the inhibition is -10.8%. As for `NC(=O)C1CCN(C(=O)c2ccc3c(=O)n(Cc4ccco4)c(SCC(=O)c4ccccc4)nc3c2)CC1`, the inhibition is -1.82%.

In the case of `CN(CCO)c1nc(N)c(C#N)c(CC#N)c1C#N`, the inhibition was -7.58%. On to `CCOc1ccccc1N1CCN(CC(=O)NC(=O)NCc2ccco2)CC1`, for which the inhibition was -1.18%. Take `COc1ccc(NC(=O)N2CCCCCC2)c(OC)c1`: the inhibition is -4.07%. For `Cn1c(N)c(C(=O)COC(=O)c2cnc(Cl)c(Cl)c2)c(=O)n(C)c1=O` the value was -6.46%; for `CC(C)Cn1c(N)c(C(=O)COC(=O)c2ccc(Cl)cc2)c(=O)n(C)c1=O`, 11.4%.

For `CCOc1ccccc1CNc1nc2nc3c(c(=O)n2[nH]1)CCC3`, the inhibition is -2.76%. Then `O=c1c2c(nc3nc(NCc4ccccc4Cl)[nH]n13)CCC2`, with -14.3%. Regarding `COc1ccccc1CNc1nc2nc3c(c(=O)n2[nH]1)CCC3`, the inhibition is 0.1%. For `O=c1c2c(nc3nc(NCc4cccc(Cl)c4)[nH]n13)CCC2`, the inhibition is 2.7%.

In general, inhibition refers to the change of the read-out against control, counted positive when it falls.
